# Source: the supplement of paper PMC9334596
# “And” between values parts separate entries of the source, which are not always exact repeats. Equal values may be shown once. Over roughly 5,300 compounds, “PER2::LUC luminescence relative to vehicle control” has its median near 0.96; the highest 2% begin near 1.3. The full list was thinned out, with the highest values kept by preference.
# Test system: mPer2Luc MEF
# Assay: PER2::LUC luminescence relative to vehicle control (fold of vehicle); higher = higher PER2::LUC reporter signal
# Details: 10 µM
# Summary of the method: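 The value is PER2::LUC luminescence expressed as fold of vehicle control. Mouse embryonic fibroblasts carrying the mPer2Luc reporter were seeded at ~3000 cells per well in 384-well plates and grown in DMEM with 10% FBS at 37 °C and 5% CO2. Compounds from commercial libraries were added at 10 μM 48 h after seeding, and luminescence was read with the ONE-Glo luciferase assay system 24 h and 30 h after treatment, followed by an alamarBlue viability assay.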
smiles,measurement,setting,value
CCN(CC)C(=O)C(c1ccccc1)N1CCN(c2ccc(NC(=O)c3ccccc3-c3cccnc3)cc2F)CC1 (stereo not drawn),PER2::LUC luminescence,time after treatment 24 h,0.968
same,PER2::LUC luminescence,time after treatment 30 h,1.09
c1ccc2[nH]ncc2c1,PER2::LUC luminescence,time after treatment 24 h,0.963
same,PER2::LUC luminescence,time after treatment 30 h,0.985
COC(=O)c1ccc2c(c1)nc(NC(=O)c1ccccc1)n2CCCc1ccccc1,PER2::LUC luminescence,time after treatment 24 h,1.09
same,PER2::LUC luminescence,time after treatment 30 h,0.933
COc1c2c(cc3occ(-c4ccc5c(c4)OCO5)c(=O)c13)OC(C)(C)C=C2,PER2::LUC luminescence,time after treatment 24 h,0.833
same,PER2::LUC luminescence,time after treatment 30 h,0.876
Nn1cc(Br)c(=O)[nH]c1=O,PER2::LUC luminescence,time after treatment 24 h,0.972
same,PER2::LUC luminescence,time after treatment 30 h,0.954
COc1ccc(C(=O)c2ccccc2)c(O)c1,PER2::LUC luminescence,time after treatment 24 h,1.22
same,PER2::LUC luminescence,time after treatment 30 h,1.21
COc1cc(/C=C/c2ccc(O)cc2)cc(OC)c1,PER2::LUC luminescence,time after treatment 24 h,1.03
same,PER2::LUC luminescence,time after treatment 30 h,0.93
c1ccc2c3c([nH]c2c1)[C@H]1[C@@H]2CC[C@@H]([C@@H]4CCCN[C@@H]42)N1CC3,PER2::LUC luminescence,time after treatment 24 h,1.23
same,PER2::LUC luminescence,time after treatment 30 h,1
CC(C)=CCC/C(C)=C/CC/C(C)=C/CC/C(C)=C/C(=O)O,PER2::LUC luminescence,time after treatment 24 h,1.07
same,PER2::LUC luminescence,time after treatment 30 h,0.976
COc1ccc(-c2coc3cc(O)ccc3c2=O)cc1S(=O)(=O)O,PER2::LUC luminescence,time after treatment 24 h,1
same,PER2::LUC luminescence,time after treatment 30 h,0.898
Cc1ccccc1CNc1ncnc2c1ncn2[C@@H]1O[C@H](CO)[C@@H](O)[C@H]1O,PER2::LUC luminescence,time after treatment 24 h,1.35
same,PER2::LUC luminescence,time after treatment 30 h,1.28
COc1ccccc1N1CCN(CCN2C(=O)N=C3C(=Nc4ccccc43)C2=O)CC1,PER2::LUC luminescence,time after treatment 24 h,0.831
same,PER2::LUC luminescence,time after treatment 30 h,0.823
C[C@H](NCc1ccc(OCc2cccc(F)c2)cc1)C(N)=O,PER2::LUC luminescence,time after treatment 24 h,1.22 and 1.67
same,PER2::LUC luminescence,time after treatment 30 h,1.5 and 1.51
COc1ccc(-c2cc(=O)c3c(OC)c(OC)c(OC)c(OC)c3o2)cc1,PER2::LUC luminescence,time after treatment 24 h,0.944
same,PER2::LUC luminescence,time after treatment 30 h,1.03
COc1ccc(CCC(=O)Nc2nc3ccc(Cl)cc3s2)cc1OC,PER2::LUC luminescence,time after treatment 24 h,0.875 and 0.954
same,PER2::LUC luminescence,time after treatment 30 h,1.04 and 0.951
COc1ccc2c(c1)C[C@H](C(=O)Nc1ccc(-c3cn[nH]c3)cc1OCCN(C)C)CO2,PER2::LUC luminescence,time after treatment 24 h,0.472
same,PER2::LUC luminescence,time after treatment 30 h,0.452
CC1(C)S[C@@H]2[C@H](NC(=O)Cc3ccccc3)C(=O)N2[C@H]1C(=O)O,PER2::LUC luminescence,time after treatment 24 h,1.06 and 1.17
same,PER2::LUC luminescence,time after treatment 30 h,1.72 and 0.949
COc1ccnc(C[S+]([O-])c2nc3cc(OC(F)F)ccc3[nH]2)c1OC (stereo not drawn),PER2::LUC luminescence,time after treatment 24 h,0.944 and 1.32
same,PER2::LUC luminescence,time after treatment 30 h,1.01 and 0.991
C[Si](C)(C)CCOCn1ccc2c(-c3cn[nH]c3)ncnc21,PER2::LUC luminescence,time after treatment 24 h,1.11
same,PER2::LUC luminescence,time after treatment 30 h,1.03
CCOC(=O)C1=Cc2ccc(C(F)(F)C(F)(F)F)cc2N=C(N)C1,PER2::LUC luminescence,time after treatment 24 h,1.07
same,PER2::LUC luminescence,time after treatment 30 h,1.05
CCCCOc1ccc(C(=O)CCN2CCCCC2)cc1,PER2::LUC luminescence,time after treatment 24 h,0.957
same,PER2::LUC luminescence,time after treatment 30 h,1.41
CC(C)CCNC(=O)c1ccc2c(c1)nc(Nc1n[nH]c3ccc(-c4ccccc4OC(F)(F)F)cc13)n2C1CCC(O)CC1 (stereo not drawn),PER2::LUC luminescence,time after treatment 24 h,0.526
same,PER2::LUC luminescence,time after treatment 30 h,0.553
Cc1cc(Br)c(O)c2ncccc12,PER2::LUC luminescence,time after treatment 24 h,1.19
same,PER2::LUC luminescence,time after treatment 30 h,0.958
O=C(O)CC1CC(c2ccccc2)=NO1 (stereo not drawn),PER2::LUC luminescence,time after treatment 24 h,0.994 and 1.06
same,PER2::LUC luminescence,time after treatment 30 h,0.948 and 1.15
COc1cc2c(c(OC)c1OC)-c1ccc(OC)c(=O)cc1[C@@H](NC=O)CC2,PER2::LUC luminescence,time after treatment 24 h,0.938
same,PER2::LUC luminescence,time after treatment 30 h,0.84
COc1cc(C)c2c(=O)cc(-c3ccccc3)oc2c1,PER2::LUC luminescence,time after treatment 24 h,1.64
same,PER2::LUC luminescence,time after treatment 30 h,1.76
COc1ccc(C2=N[C@@H](c3ccc(Cl)cc3)[C@@H](c3ccc(Cl)cc3)N2C(=O)N2CCNC(=O)C2)c(OC(C)C)c1 (racemic),PER2::LUC luminescence,time after treatment 24 h,0.971
same,PER2::LUC luminescence,time after treatment 30 h,0.948
O=C(Nc1cccc(Cl)c1)c1ccccn1,PER2::LUC luminescence,time after treatment 24 h,1.65
same,PER2::LUC luminescence,time after treatment 30 h,1.48
CS(=O)(=O)c1cc(F)cc2c3c(n(Cc4ccc(Cl)cc4)c12)[C@@H](CC(=O)O)CC3,PER2::LUC luminescence,time after treatment 24 h,1.13
same,PER2::LUC luminescence,time after treatment 30 h,1.09
NS(=O)(=O)C#Cc1ccccc1,PER2::LUC luminescence,time after treatment 24 h,1.18
same,PER2::LUC luminescence,time after treatment 30 h,0.903
C[C@@H]1C[C@H]2[C@@H]3C[C@H](F)C4=CC(=O)C(Cl)=C[C@]4(C)[C@@]3(F)[C@@H](O)C[C@]2(C)[C@@]1(O)C(=O)CO,PER2::LUC luminescence,time after treatment 24 h,0.765
same,PER2::LUC luminescence,time after treatment 30 h,0.857
CC(C)c1c2cc(-c3ccnc(NC4CCC(NC5CCOCC5)CC4)n3)ccc2nn1C (stereo not drawn),PER2::LUC luminescence,time after treatment 24 h,0.008
same,PER2::LUC luminescence,time after treatment 30 h,0.002
CCCCC(CC)COC(=O)c1ccccc1O (stereo not drawn),PER2::LUC luminescence,time after treatment 24 h,1.07
same,PER2::LUC luminescence,time after treatment 30 h,1.63
OCC1OC(n2cnc3c(NC4CCCC4)nc(Cl)nc32)C(O)C1O (stereo not drawn),PER2::LUC luminescence,time after treatment 24 h,0.932
same,PER2::LUC luminescence,time after treatment 30 h,0.97
CC(=O)Nc1ccc(O)cc1,PER2::LUC luminescence,time after treatment 24 h,0.846
same,PER2::LUC luminescence,time after treatment 30 h,0.81
CCCCCCCC/C=C/CCCCCCCCOP(=O)([O-])OCC[N+](C)(C)C,PER2::LUC luminescence,time after treatment 24 h,1.02
same,PER2::LUC luminescence,time after treatment 30 h,0.935
OC[C@H]1O[C@@H](Oc2ccc(O)cc2)[C@H](O)[C@@H](O)[C@@H]1O,PER2::LUC luminescence,time after treatment 24 h,1.02
same,PER2::LUC luminescence,time after treatment 30 h,0.876
O=C(O)/C=C/c1ccc(O)c(O)c1,PER2::LUC luminescence,time after treatment 24 h,0.886
same,PER2::LUC luminescence,time after treatment 30 h,0.894
CC(C)(C)c1ccc(S(=O)(=O)Nc2ccc(-n3ccnc3)cc2)cc1,PER2::LUC luminescence,time after treatment 24 h,1.15
same,PER2::LUC luminescence,time after treatment 30 h,1.26
